Inconclusive results are not listed. Calls of active or inactive are those of the source. Calls follow the shape of the dose curve; as a rule, active = well fitted cell-killing curve with a large enough effect; inconclusive = small, poorly fitted or top-dose-only effect, or effect the other way; inactive = no such curve, though single readings can be large or run the other way.
Potency is read from the fitted curve at half-maximal effect.

This assay in a line: Quantitative High-Throughput drug screen in 47 multiple myeloma cell lines against the NCATS MIPE library collection: ARD_JJKsccE7 cell viability assay (AID 1918929). Conditions: ARD myeloma cell line viability, CellTiter-Glo, 48 h; series mostly up to 45.8 µM. The source says:
PI: Beverly A. Mock Ph.D.
Laboratory of Cancer Biology and Genetics,
Center for Cancer Research, National Cancer Institute,
National Institute of Health, Bethesda, Maryland
Drug resistance and disease progression are common in multiple myeloma (MM) patients, underscoring the need for new therapeutic combinations. […] We hypothesized that effective combinations would reduce MYC expression and enhance p16 activity. […] These preclinical data identify potentially useful drug combinations for evaluation in drug-resistant MM and reveal potential mechanisms of combined drug sensitivity.
Described herein is the primary MIPE qHTS used to cherrypick compounds. Validated compounds were then further tested for potential synergistic activiy.
[1] Peat TJ, Gaikwad SM, Dubois W, Gyabaah-Kessie N, Zhang S, Gorjifard S, Phyo Z, Andres M, Hughitt VK, Simpson RM, Miller MA, Girvin AT, Taylor A, Williams D, D'Antonio N, Zhang Y, Rajagopalan A, Flietner E, Wilson K, Zhang X, Shinn P, Klumpp-Thomas C, McKnight C, Itkin Z, Chen L, Kazandijian D, Zhang J, Michalowski AM, Simmons JK, Keats J, Thomas CJ, Mock BA. Drug combinations identified by high-throughput screening promote cell cycle transition and upregulate Smad pathways in myeloma. Cancer Lett. 2023 Aug 1;568:216284. doi: 10.1016/j.canlet.2023.216284. Epub 2023 Jun 24. PMID: 37356470; PMCID: PMC10408729.
SEQUENCE No. (e.g., 1, 2, 3, etc.); […] (e.g., Cells, Incubation, Reagent, etc.); VALUE and DESCRIPTION.
1; Cells; 5 uL; white, solid bottom 1536-well Greiner assay plate.
2; Compounds; 23 nL; Kalypsis pin tool (Wako USA) equipped with a 1536-well pin head to transfer to the assay plates.
3; Incubation; 48 hours; 37C incubation.
4; Reagent;5uL; CellTiter Glo (Promega).
5; Detector; 425V; Luminescence; Viewlux PerkinElmer.
NOTES (numbers refer to Sequence numbers above)
1. The cell-based screening methods employed in this study were like those previously published. Briefly, the corresponding myeloma cell lines were screened in 1,536-well plates with 500 cells, 5-uL per well for inhibition of cell viability (assessed by measuring ATP levels with CellTiterGlo).
2. NCATS MIPE 4.0 library of approved and investigational drugs were added using the Kalypsis pin tool. Wells treated with DMSO only for 100% viability and media only wells for 0% viability were used as controls.
3. The assay plates were covered and incubated for 48 hours in a 37C, 5% CO2 incubator with controlled humidity.
4. After 48 hours, CellTilter-GloTM luminescent substrate mix (Promega) reagent was added to the assay plate and plates we incubated for 5 min at room temperature.
5. Signal was measured as median relative luminescence units on a ViewLux (PerkinElmer) multiplate reader.
[1] Heske CM, Davis MI, Baumgart JT, Wilson K, Gormally MV, Chen L, Zhang X, Ceribelli M, Duveau DY, Guha R, Ferrer M, Arnaldez FI, Ji J, Tran HL, Zhang Y, Mendoza A, Helman LJ, Thomas CJ. Matrix Screen Identifies Synergistic Combination of PARP Inhibitors and Nicotinamide Phosphoribosyltransferase (NAMPT) Inhibitors in Ewing Sarcoma. Clin Cancer Res. 2017 Dec 1;23(23):7301-7311. doi: 10.1158/1078-0432.CCR-17-1121. Epub 2017 Sep 12. PMID: 28899971; PMCID: PMC6636827.
Regarding `COc1cc2cc(c1Cl)N(C)C(=O)C[C@H](OC(=O)C(C)C)[C@]1(C)O[C@H]1[C@H](C)[C@@H]1C[C@@](O)(NC(=O)O1)[C@H](OC)C=CC=C(C)C2`, the Potency entry was “inactive”.

Take `Cc1[nH]nc2ccc(-c3cncc(OC[C@@H](N)Cc4c[nH]c5ccccc45)c3)cc12`: the Potency entry was “inactive”. Take `C[C@@H]1CC[C@@]2(OC1)O[C@H]1C[C@H]3[C@@H]4CC=C5C[C@@H](O[C@@H]6O[C@H](CO)[C@@H](O[C@@H]7O[C@@H](C)[C@H](O)[C@@H](O)[C@@H]7O)[C@H](O)[C@@H]6O[C@@H]6O[C@@H](C)[C@H](O)[C@@H](O)[C@@H]6O)CC[C@]5(C)[C@@H]4CC[C@]3(C)[C@@H]1[C@H]2C`: the Potency was 2350 nM (active). For the compound `COc1cc([C@@H]2c3cc4c(cc3[C@@H](O)C3COC(=O)C32)OCO4)cc(OC)c1O` (stereo not given in full), the Potency was 8.3 nM (active). Next, `CCCCCC[C@H]1C(=O)O[C@H](C)[C@H](NC(=O)c2cccc(NC=O)c2O)C(=O)O[C@@H](C)[C@@H]1OC(=O)CC(C)C`: 372 nM (active).

Consider `CCOP(=O)(OCC)C(C)NC(=O)N(CCCl)N=O` (stereo not given), for which the Potency result was “inactive”. For `CC[C@@]1(O)C(=O)OCc2c1cc1n(c2=O)Cc2cc3ccccc3nc2-1`, the Potency was 372 nM (active).

On to `c1ccc(CCCN2CCN(CCOC(c3ccccc3)c3ccccc3)CC2)cc1`, for which the Potency result is “inactive”.

Turning to `C[C@@H]1O[C@@H](O[C@@H]2C=C3CC[C@@H]4[C@@H](CC[C@]5(C)[C@H](c6ccc(=O)oc6)CC[C@@]45O)[C@@]3(C)CC2)[C@H](O)[C@H](O)[C@H]1O`, the Potency was 9.3 nM (active). Consider `CC(=Cc1csc(C)n1)[C@@H]1C[C@H]2O[C@]2(C)CCC[C@H](C)[C@@H](O)[C@@H](C)C(=O)C(C)(C)[C@@H](O)CC(=O)O1`, for which the Potency result is “inactive”. Then `Cc1ccccc1-n1c(Cn2ncc3c(N)ncnc32)nc2cccc(C)c2c1=O`, with 118 nM (active); and `COc1ccc2c(c1)[C@]13CCCCC1C(C2)N(C)CC3` (stereo not given in full), with “inactive”.

With `C#CC1(O)CCC2C3CCC4=CC(=O)CCC4(C)C3CCC21C` (stereo not given), the Potency result was “inactive”. `CC(=CCCC1=CCC(C2=CC(=O)OC2O)OC1O)CCC1=C(C)CCCC1(C)C` (stereo not given): the Potency result is “inactive”. Take `COCC1(CO)C(=O)C2CCN1CC2` (stereo not given): the Potency is 20900 nM (active).

Regarding `O=C(N[C@@H](COc1ccc2[nH]c(=O)[nH]c2c1)c1ccccc1)c1cccn(Cc2ccc(F)c(F)c2)c1=O`, the Potency was 18700 nM (active). Consider `CCN(CC)C(=O)c1ccc(C2=CC3(CCNCC3)Oc3cccc(O)c32)cc1`, for which the Potency result was “inactive”.

Take `CC(C)N[C@@H]1CCn2c(=O)[nH]c3cccc(c32)[C@@H]1O`: the Potency is 6620 nM (active). Regarding `CN1[C@H]2CC(O)C[C@H]1[C@H]1O[C@H]12` (stereo not given in full), the Potency entry is “inactive”.

For `CC(=Cc1csc(C)n1)[C@@H]1C[C@H]2O[C@@H]2CCC[C@H](C)[C@@H](O)[C@@H](C)C(=O)C(C)(C)[C@@H](O)CC(=O)O1`, the Potency was 1 nM (active). `O=S(=O)(F)Cc1ccccc1`: the Potency entry was “inactive”. As for `O=c1[nH]c2ccccc2n1C1CCN(Cc2ccc(-c3[nH]c4cc5ncnc5cc4nc3-c3ccccc3)cc2)CC1`, the Potency is 18700 nM (active).

On to `CC(C)[C@]12O[C@@H]1[C@@H]1O[C@]13[C@]1(O[C@H]1C[C@@H]1C4=C(CC[C@@]13C)C(=O)OC4)[C@H]2O`, for which the Potency entry was “inactive”.

As for `COc1ccc2c(c[n+](C)c3c4cc5c(cc4ccc23)OCO5)c1OC`, the Potency is 7430 nM (active).

Regarding `O=c1[nH]c2ccc(Cl)cc2c(N[C@@H]2CN3CCC2CC3)c1-c1nc2ccccc2[nH]1`, the Potency was 935 nM (active).

In the case of `C[C@@H]1CC[C@H]2[C@@H](C)C(=O)O[C@@H]3O[C@@]4(C)CC[C@H]1[C@]32OO4`, the Potency entry is “inactive”. Next, `COC[C@H]1OC(=O)c2coc3c2[C@@]1(C)C1=C(C3=O)[C@@H]2CC[C@H](O)[C@@]2(C)C[C@@H]1OC(C)=O`: 6620 nM (active); `COc1cccc2c1[C@]13CCN(CC4CC4)[C@H](C2)[C@]1(OC)CCC(=O)C3`: “inactive”; `CN(C)[C@@H]1C(=O)C(C(N)=O)=C(O)[C@@]2(O)C(=O)C3=C(O)c4c(O)cccc4[C@@](C)(O)[C@H]3[C@H](O)[C@@H]12`: “inactive”.

`CN(C)NC(=O)CCC(=O)O`: the Potency entry was “inactive”. Take `COc1ccc(N(C(=O)Oc2c(C)cccc2C)c2ccnc(Nc3ccc(N4CCN(C)CC4)cc3)n2)c(OC)c1`: the Potency was 7430 nM (active). With `CC(C)(O)C(=O)Nc1ccc([N+](=O)[O-])c(C(F)(F)F)c1`, the Potency was 23500 nM (active).

As to `CCCN1CCO[C@@H]2c3cc(O)ccc3OC[C@@H]21`, the Potency result is “inactive”.

On to `CC[C@@H]1[C@@H](C)O[C@@](O)([C@@H](C)[C@H](O)[C@H](C)[C@H]2OC(=O)C=CC=C[C@@H](C)[C@@H]([C@@H](C)[C@@H](O)[C@H](C)[C@@]3(O)C[C@H](O[C@H]4C[C@H](O)[C@H](O)[C@H](C)O4)[C@H](CC)[C@@H](C)O3)OC(=O)C=CC=C[C@@H]2C)C[C@H]1O[C@H]1C[C@H](O)[C@H](O)[C@H](C)O1`, for which the Potency is 372 nM (active). Turning to `N#C[C@H](O[C@@H]1O[C@H](CO[C@@H]2O[C@H](CO)[C@H](O)[C@H](O)[C@H]2O)[C@H](O)[C@H](O)[C@H]1O)c1ccccc1`, the Potency is 5900 nM (active). Then `CC1=C(O)C(=O)C=C2C1=CC=C1[C@@]2(C)CC[C@@]2(C)[C@@H]3C[C@](C)(C(=O)O)CC[C@]3(C)CC[C@]12C`, with 1050 nM (active); and `CCNC(=O)C[C@@H]1N=C(c2ccc(Cl)cc2)c2cc(OC)ccc2-n2c(C)nnc21`, with 264 nM (active); and `NC1CC1c1ccccc1` (stereo not given), with “inactive”. `CCNC(=O)CC1N=C(c2ccc(Cl)cc2)c2cc(OC)ccc2-n2c(C)nnc21` (stereo not given): the Potency was 13200 nM (active). For the compound `CSCC[C@@H](NC(=O)[C@@H](Cc1ccccc1)NC(=O)CNC(=O)CNC(=O)[C@@H](N)Cc1ccc(O)cc1)C(=O)O`, the Potency result was “inactive”.

Source of the values: PubChem BioAssay (NCATS).
